Reference: PubChem BioAssay AID1211 (NMMLSC, 2008)
The source made the active and inactive calls. The rule behind the calls is not given here.

Target: Estrogen receptor (Homo sapiens) (UniProt P03372)
Test: ERalpha ligand binders by competition, primary screen, cell-based, Cos7 ERalpha-GFP, flow cytometry (AID 1211);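 note: 0% = DMSO vehicle wells and 100% = no E2-Alexa633 signal left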
Conditions: fluorescent ligand competition, stronger effect = higher value

Chain of Estrogen receptor (Homo sapiens) (P03372 whole entry, looked up): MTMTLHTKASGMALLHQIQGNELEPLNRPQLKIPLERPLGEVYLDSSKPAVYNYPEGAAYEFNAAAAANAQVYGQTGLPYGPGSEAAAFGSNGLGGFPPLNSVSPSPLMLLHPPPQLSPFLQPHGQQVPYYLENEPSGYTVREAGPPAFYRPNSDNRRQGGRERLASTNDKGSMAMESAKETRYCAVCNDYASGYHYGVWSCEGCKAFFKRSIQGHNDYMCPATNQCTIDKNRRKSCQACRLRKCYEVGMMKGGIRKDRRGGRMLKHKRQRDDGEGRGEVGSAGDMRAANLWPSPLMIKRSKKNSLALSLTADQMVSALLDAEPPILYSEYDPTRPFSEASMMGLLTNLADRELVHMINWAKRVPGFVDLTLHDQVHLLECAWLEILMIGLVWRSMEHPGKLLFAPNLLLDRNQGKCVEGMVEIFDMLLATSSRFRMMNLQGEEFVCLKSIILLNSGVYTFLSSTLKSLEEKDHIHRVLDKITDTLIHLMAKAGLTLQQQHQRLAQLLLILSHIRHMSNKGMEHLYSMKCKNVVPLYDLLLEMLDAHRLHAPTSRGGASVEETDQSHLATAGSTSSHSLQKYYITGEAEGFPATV

Row | Compound | inhibition of ligand binding (at 10 µM) | inhibition of ligand binding (binding inhibition, at 0.1 µM)
1 | O=C(CSc1nc2ccccc2c(=O)[nH]1)c1ccc(O)c(O)c1 | 14% (inactive) | 5%
2 | Cn1ccnc1SCC(=O)Nc1ccc2nc(SCC(=O)NC3CC3)sc2c1 | 30% (active) | 78%
3 | O=C(CSc1nnc(Nc2ccccc2F)s1)NCc1ccco1 | 3% (inactive) | 3%
4 | Nc1ccc2oc(-c3ccccc3Cl)cc(=O)c2c1O | 46% (inactive) | 30%
5 | CCCC1=NN2C(=N)/C(=C\c3ccc(SCc4ccco4)o3)C(=O)N=C2S1 | 14% (inactive) | 26%
6 | NC(=O)c1oc2ccccc2c1NC(=O)c1nc2ccccc2s1 | 43% (inactive) | 4%
7 | CCOC(=O)N1CCN(S(=O)(=O)c2ccc(C(=O)Nc3nc4ccc(F)cc4s3)cc2)CC1 | 34% (inactive) | 11%
8 | COc1ccc(-n2c(SCC(=O)Nc3nccs3)nc3sc4c(c3c2=O)CCN(C)C4)cc1 | 30% (inactive) | 24%
9 | COc1ccc(OC)c(C(=O)CSc2nnc(-c3ccc(OC)c(OC)c3)o2)c1 | 23% (inactive) | 58%
10 | COc1ccc2c(c1)c(=O)oc1cc(OCC(=O)N3CCC(C)CC3)ccc12 | 0% (inactive) | 26%
11 | COc1ccc(N2Cc3cccc(C(=O)N4CCN(C(=O)c5ccco5)CC4)c3C2=O)cc1 | 20% (inactive) | 38%
12 | O=C(Cn1nnc(-c2ccc3c(c2)OCO3)n1)NCc1ccco1 | 38% (inactive) | 62%
13 | O=C1c2ccccc2NC(c2cccnc2)N1c1ccccc1F (centres undefined) | 14% (inactive) | 35%
14 | CC(C)CC(=O)Nc1ccc(C(=O)COc2ccc(-c3nnco3)cc2)cc1 | 28% (inactive) | 23%
15 | CCC1=NN2C(=N)/C(=C\c3ccc(SCc4ccco4)o3)C(=O)N=C2S1 | 22% (inactive) | 10%
16 | Clc1ccc2nc(-c3ccccn3)c(Nc3ccc4c(c3)OCO4)n2c1 | 42% (inactive) | 9%
17 | O=C(CSc1nnnn1-c1ccccc1)Nc1nsc(-c2ccc(Cl)cc2)n1 | 47% (inactive) | 8%
18 | Cc1ccc(OCCN2CCN(CC(O)Cn3c4ccccc4c4ccccc43)CC2)cc1 (centres undefined) | 37% (inactive) | 33%
19 | Cc1cc(C(=O)Nc2sc3c(c2C#N)CCC3)no1 | 46% (active) | 66%
20 | Cc1nc2cc(-c3ccsc3-n3c(C)ccc3C)[nH]n2c(=O)c1Cl | 30% (inactive) | 54%
21 | COc1nc(-c2ccc(Cl)cc2)ccc1-c1noc(-c2ccco2)n1 | 57% (inactive) | 14%

Row | Compound | inhibition of ligand binding (at 10 µM) | inhibition of ligand binding (binding inhibition, at 0.1 µM)
22 | Cc1ccc(-c2nnc(-c3ccc(NC(=O)c4ccco4)cc3)o2)cc1 | 0% (inactive) | 8%
23 | O=C(N/N=C/c1cccc(Oc2ccc([N+](=O)[O-])cc2[N+](=O)[O-])c1)c1cncc(Br)c1 | 21% (inactive) | 63%
24 | Nc1ccc2nc(-c3cccs3)[nH]c2c1 | 10% (inactive) | 49%
25 | COc1ccc(NC(=O)C(NC(=O)c2ccc(=O)[nH]c2)c2ccc(C)cc2)cc1 (centres undefined) | 4% (inactive) | 13%
26 | Oc1ccc(-c2csc(-c3c[nH]c4ccccc34)n2)c(O)c1 | 57% (inactive) | 45%
27 | O=C(c1cc2ncc(Br)cn2n1)N1CCOCC1 | 54% (inactive) | 25%
28 | CC(C)CN(C(=O)COC(=O)c1cc2c(s1)CCC2)C1CCS(=O)(=O)C1 (centres undefined) | 47% (inactive) | 21%
29 | COc1cccc(-n2nnnc2SCC(=O)Nc2ccc(C(C)=O)cc2)c1 | 38% (inactive) | 45%
30 | CCc1ccc(Nc2nc(N)nc(CSc3nnnn3-c3ccccc3)n2)cc1 | 49% (inactive) | 16%
31 | CCOC(=O)c1c(C)oc2c1c(C=NC1CCS(=O)(=O)C1)c(O)c1ccccc12 (centres undefined) | 29% (inactive) | 43%
32 | CC1(C)N=C(N)N=C(N)N1c1ccc(C(=O)O)cc1 | 35% (inactive) | 21%
33 | O=C(Cc1cccs1)Nc1ccc(-c2nnn(CC(=O)N3CCOCC3)n2)cc1 | 15% (inactive) | 55%
34 | COc1ccc(Cc2nnc(NC(=O)Cc3cccs3)s2)cc1 | 47% (inactive) | 47%
35 | CSc1ccccc1NC(=O)c1noc2c1CCC2 | 56% (inactive) | 26%
36 | O=C(Nc1cnn(C23CC4CC(CC(C4)C2)C3)c1)c1cnn2c(C(F)(F)F)cc(-c3ccco3)nc12 | 48% (inactive) | 25%
37 | CNc1nnc(-c2cc3cc(Cl)ccc3oc2=O)s1 | 29% (inactive) | 58%
38 | O=C(Nc1sc2c(c1C(=O)O)CCC2)c1ccccc1 | 15% (inactive) | 61%
39 | Cc1ccsc1/C=C(\C(=O)c1ccc(OC(C)C)cc1)c1nc2ccccc2o1 | 12% (inactive) | 40%
40 | CCCSc1nc(C)c(-c2csc(C(C#N)=C3CCCC3)n2)cc1C#N | 37% (inactive) | 44%
41 | Cn1c(-c2ccc(N)cc2)nc2ccccc21 | 23% (inactive) | 15%
42 | Cc1ccc(C(=O)N/N=C/c2ccc([N+](=O)[O-])s2)cc1 | 40% (active) | 73%
